Bioassay records deposited in PubChem BioAssay by Sanford-Burnham Center for Chemical Genomics.
An excerpt weighted towards active compounds, which were near 31% of everything screened.
CYP2C9 activ = activators of human CYP2C9; recombinant CYP2C9, luciferin-H conversion, luminescence; hits give high values; factor 1 = untreated enzyme, 0 = blocked; P11712; AID 1024; hit rate 1.4% among 96,000; activation factor at 5 µM;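 active = activation factor of 2 or more for CYP2C9 at a 5 µM dose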;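 note: 0 = sulfaphenazole-blocked wells and 1 = vehicle-only wells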
Target sequence (P11712 whole entry, looked up): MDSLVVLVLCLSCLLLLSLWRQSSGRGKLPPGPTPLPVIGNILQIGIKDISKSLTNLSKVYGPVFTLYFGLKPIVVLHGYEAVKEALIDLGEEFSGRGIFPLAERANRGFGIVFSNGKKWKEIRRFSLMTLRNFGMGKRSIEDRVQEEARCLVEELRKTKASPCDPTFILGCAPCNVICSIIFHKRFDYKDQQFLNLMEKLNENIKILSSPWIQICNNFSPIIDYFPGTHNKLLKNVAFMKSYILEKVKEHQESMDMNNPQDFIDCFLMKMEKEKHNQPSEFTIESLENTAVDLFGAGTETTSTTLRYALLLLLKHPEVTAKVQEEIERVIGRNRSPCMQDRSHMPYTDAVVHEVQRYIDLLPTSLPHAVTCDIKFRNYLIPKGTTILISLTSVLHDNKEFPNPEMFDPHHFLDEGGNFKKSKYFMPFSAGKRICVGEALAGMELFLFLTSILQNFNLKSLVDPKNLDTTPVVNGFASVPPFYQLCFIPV
PLAP act = activators of human placental alkaline phosphatase. activation fold at 20 µM. P05187. purified PLAP enzyme, luminescent substrate read-out; hits give high values. hit rate 1.2% among 96,000. AID 696; in the data active = activation fold above about 2
CYP2C19 act = increases human CYP2C19 enzyme activity; activation factor at 5 µM; P33261; AID 1025; recombinant CYP2C19, luciferin-H EGE luminescence; hits give high values; 0 = fully inhibited enzyme, 1 = untreated enzyme; 96,000 tested, under 10 active;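 active = activation factor of at least 2 at 5 µM in the primary screen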;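 note: 0 = wells with 2.5 mM tranylcypromine and 1 = vehicle-only wells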
CYP2C19 inh = human CYP2C19 inhibition | P33261 | hit rate 21% among 96,000 | inhibition, % at 5 µM | CYP2C19 Supersomes, luciferin-H EGE luminescence, 30 min;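 active = CYP2C19 inhibition above a set limit at 5 µM in the primary screen, cut at about 50% in these data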;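 note: plate controls were negative control wells for no effect and 2.5 mM tranylcypromine positive control for full effect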
CYP2C9 inhib = blocks human cytochrome P450 2C9 | CYP2C9 Supersomes, luciferin-H conversion, luminescence | inhibition, % at 5 µM | hit rate 20% among 96,000;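 active = blocking of liver enzyme CYP2C9 beyond about 50% at 5 µM, limit read from the data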
An asterisk follows results filed as active.

For O=c1c2cc(F)ccc2[nH]c(=S)n1CCCN1CCOCC1 the results were CYP2C9 activ 1.1, PLAP act 1, CYP2C19 act 0.3, CYP2C19 inh 67* and CYP2C9 inhib -7.
Cc1ccc2c(c1)nnn2C1CCN(S(=O)(=O)c2ccc(C(=O)N3CC(C)CC(C)C3)cc2)CC1 (centres undefined) was read as CYP2C9 activ 0.1, PLAP act 1.8, CYP2C19 act 0, CYP2C19 inh 98* and CYP2C9 inhib 88*.
For CC1(C)Cc2c(sc3c2c(=N)n(Cc2ccco2)c(=O)n3CC(=O)Nc2cccc(Cl)c2)CO1 the results were CYP2C9 activ 0.6, PLAP act 1.8, CYP2C19 act 0.7, CYP2C19 inh 28 and CYP2C9 inhib 45.
`c1ccc2c(c1)CCCN2Cc1nnnn1C1CCCC1` gave CYP2C9 activ 0.4, PLAP act 1.1, CYP2C19 act 0, CYP2C19 inh 96* and CYP2C9 inhib 59*.
`Cc1cc2c(C)ccc(C)c2nc1SCC(=O)c1cccs1` gave CYP2C9 activ 0.5, PLAP act 0.6, CYP2C19 act 1, CYP2C19 inh -2 and CYP2C9 inhib 55*.
Cc1ccc(C(C(=O)NC2CCCCC2)N2CCOCC2)cc1 (centres undefined) was read as CYP2C9 activ 1.3, PLAP act 1.1, CYP2C19 act 1, CYP2C19 inh 0 and CYP2C9 inhib -28.
Screening CC1CCc2cc(F)ccc2N1C(=O)CSc1nnc(-c2cccs2)n1C (centres undefined) returned CYP2C9 activ 1.1, PLAP act 1.2, CYP2C19 act 0.9, CYP2C19 inh 8 and CYP2C9 inhib -5.
O=C(Oc1ccccc1Cl)c1ccccc1P(=O)(O)O was read as CYP2C9 activ 1.1, PLAP act 0.9, CYP2C19 act 1, CYP2C19 inh -2 and CYP2C9 inhib -5.
CCCCOc1ccc(/C=C/C(=O)NCCc2nc3ccccc3[nH]2)cc1 was read as CYP2C9 activ 0.7, PLAP act 1.1, CYP2C19 act 0.7, CYP2C19 inh 32 and CYP2C9 inhib 34.
For O=C(NC1CCCCC1)N1CCN(c2ncccn2)CC1 the results were CYP2C9 activ 0.8, PLAP act 0.9, CYP2C19 act 0.4, CYP2C19 inh 60* and CYP2C9 inhib 18.
Screening Cc1nn(Cc2ccccc2Cl)c(C)c1NC(=O)NC12CC3CC(CC(C3)C1)C2 returned CYP2C9 activ 0.7, PLAP act 2*, CYP2C19 act 0.9, CYP2C19 inh 15 and CYP2C9 inhib 27.
For c1ccc(N=P(N2CCOCC2)(N2CCOCC2)N2CCOCC2)cc1 the results were CYP2C9 activ 1.1, PLAP act 1.1, CYP2C19 act 1.1, CYP2C19 inh -14 and CYP2C9 inhib -10.
`C=CCc1cccc2cc(C(=O)OCC(=O)c3ccccc3)c(=O)oc12` gave CYP2C9 activ 2.9*, PLAP act 0.8, CYP2C19 act 1.1, CYP2C19 inh -13 and CYP2C9 inhib -187.
Screening C=CCn1c(CNc2ccccc2)nnc1SCC(=O)N/N=C/c1ccc(O)cc1O returned CYP2C9 activ 0.9, PLAP act 1, CYP2C19 act 0.5, CYP2C19 inh 48 and CYP2C9 inhib 10.
Screening COc1cccc(Nc2nc(-c3ccc(O)cc3)cs2)c1 returned CYP2C9 activ 0.2, PLAP act 0.9, CYP2C19 act 0.5, CYP2C19 inh 49 and CYP2C9 inhib 82*.
For CCCCOc1ccc(CNC(=S)N/N=C/c2ccc(OC)c(OC)c2)cc1 the results were CYP2C9 activ 0.4, PLAP act 1.7, CYP2C19 act 0.9, CYP2C19 inh 8 and CYP2C9 inhib 60*.
Screening CCn1c(COc2ccccc2C)nnc1SCC(=O)CC(=O)Nc1ccccc1 returned CYP2C9 activ 0.5, PLAP act 1.7, CYP2C19 act 0.7, CYP2C19 inh 35 and CYP2C9 inhib 55*.
CCCCc1ccc(NC(=O)COCC)cc1 was read as CYP2C9 activ 0.7, PLAP act 1, CYP2C19 act 0.6, CYP2C19 inh 39 and CYP2C9 inhib 26.
CC(=O)Nc1ccc(NS(=O)(=O)c2ccc(Cl)c(C(=O)O)c2)cc1 was read as CYP2C9 activ 1.1, PLAP act 1, CYP2C19 act 1, CYP2C19 inh 4 and CYP2C9 inhib -6.
Screening CC(C)Nc1c(N)c(=O)oc2ccccc12 returned CYP2C9 activ 0.7, PLAP act 1, CYP2C19 act 0.6, CYP2C19 inh 36 and CYP2C9 inhib 27.
c1cncc(-c2nnc(SCc3cccc4ccccc34)o2)c1 was read as CYP2C9 activ 1.4, PLAP act 1.3, CYP2C19 act 0.5, CYP2C19 inh 46 and CYP2C9 inhib -39.
